# Experimental data: PubChem BioAssay (NCATS)
# Inconclusive results are not listed. Calls of active or inactive are those of the source. Unless noted, the call rests on the fitted dose curve.
# Columns and labels:
# [1] = qHTS for Inhibitors of the Functional Ribonucleoprotein Complex (vRNP) of Lassa (LASV) Arenavirus: Viability assay - alamar blue signal for LASV Primary Screen (AID 1347083; calls by dose curve; tested in HEK293 reporter line; further: nearly all actives have a fitted effect of over 80% in size; further: potency means the concentration at half of the fitted maximal effect)
# [2] = qHTS for Inhibitors of the Functional Ribonucleoprotein Complex (vRNP) of Lymphocytic Choriomeningitis Arenaviruses (LCMV): Viability assay - alamar blue signal for LCMV Primary Screen (AID 1347085; calls by dose curve; tested in HEK293 reporter line; further: nearly all actives have a fitted effect of over 80% in size; further: potency means the concentration at half of the fitted maximal effect)
# [3] = Cytotoxicity counterscreen for inhibitors of SARS-CoV-2 cell entry (AID 1645845); further: nearly all actives have a fitted effect of over 50% in size; further: potency means the concentration at half of the fitted maximal effect
# In short: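 ATP-content luminescence (ATPLite 1step, 15 min RT) read after 48 h compound exposure of Expi293F cells stably expressing human ACE2; normalized to cells-only wells and media-only wells.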
# [4] = Primary qHTS to identify inhibitors of SARS-CoV-2 cell entry (AID 1645846); settings: activity change, negative = inhibition: at 57.1 µM (top of the series) unless noted; further: nearly all actives have a fitted effect of over 45% in size; further: potency means the concentration at half of the fitted maximal effect
# In short: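 Entry measured by luciferase signal 48 h after adding SARS-CoV-2-S pseudotyped MLV particles to HEK293-ACE2 cells preincubated 1 h with compounds. Normalisation: bald particles and spike particles.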
# [5] = Confirmatory qHTS for VERO E6 Cytotoxicity Assay: Counterscreen for SARS-CoV-2 CPE Assay (AID 1508605); further: on the % scale 0 is the no-effect control and ±100 the full control effect; nearly all actives have a fitted effect of over 60% in size
# [6] = qHTS profiling of the MIPE4 collection as inhibitors of Plasmodium falciparum (3D7) proliferation (AID 743344; call rule not given here;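 further: scaled between DMSO vehicle wells and 0.29 µM artemisinin as full inhibition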); settings: P. falciparum 3D7 in erythrocytes, SYBR Green DNA fluorescence, 72 h; at 28.5 µM (top of the series) unless noted
# In short: (§1)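 Parasite DNA was quantified by SYBR Green I fluorescence (ex 485, em 535 nm) after overnight lysis in saponin/Triton buffer at room temperature. Cultures at 0.3% parasitemia and 2.5% hematocrit were first exposed to compound for 72 h at 37 C; signals were normalised to artemisinin (0.29 uM) and vehicle wells.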
# [7] = qHTS profiling of the MIPE4 collection as inhibitors of Plasmodium falciparum (DD2) proliferation (AID 743345; call rule not given here); settings: P. falciparum Dd2 in erythrocytes, SYBR Green DNA, 72 h; at 28.5 µM (top of the series) unless noted
# In short: as §1
# [8] = qHTS profiling of the MIPE4 collection as inhibitors of Plasmodium falciparum (HB3) proliferation (AID 743347; call rule not given here;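 further: plate controls were DMSO vehicle wells for no effect and artemisinin wells for full effect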); settings: P. falciparum HB3 in erythrocytes, SYBR Green DNA, 72 h; at 28.5 µM (top of the series) unless noted
# In short: as §1
# [9] = target: Nucleoprotein (Lymphocytic choriomeningitis virus (strain Armstrong)) (UniProt P09992); assay: qHTS for Inhibitors of the Functional Ribonucleoprotein Complex (vRNP) of Lymphocytic Choriomeningitis Arenaviruses (LCMV): LCMV Primary Screen - GLuc reporter signal (AID 1347086); further: nearly all actives have a fitted effect of over 70% in size; further: potency means the concentration at half of the fitted maximal effect; on activity change, negative = inhibition: on the % scale 0 is the no-effect control and ±100 the full control effect
# Nucleoprotein (Lymphocytic choriomeningitis virus (strain Armstrong)), sequence (P09992 whole entry, looked up): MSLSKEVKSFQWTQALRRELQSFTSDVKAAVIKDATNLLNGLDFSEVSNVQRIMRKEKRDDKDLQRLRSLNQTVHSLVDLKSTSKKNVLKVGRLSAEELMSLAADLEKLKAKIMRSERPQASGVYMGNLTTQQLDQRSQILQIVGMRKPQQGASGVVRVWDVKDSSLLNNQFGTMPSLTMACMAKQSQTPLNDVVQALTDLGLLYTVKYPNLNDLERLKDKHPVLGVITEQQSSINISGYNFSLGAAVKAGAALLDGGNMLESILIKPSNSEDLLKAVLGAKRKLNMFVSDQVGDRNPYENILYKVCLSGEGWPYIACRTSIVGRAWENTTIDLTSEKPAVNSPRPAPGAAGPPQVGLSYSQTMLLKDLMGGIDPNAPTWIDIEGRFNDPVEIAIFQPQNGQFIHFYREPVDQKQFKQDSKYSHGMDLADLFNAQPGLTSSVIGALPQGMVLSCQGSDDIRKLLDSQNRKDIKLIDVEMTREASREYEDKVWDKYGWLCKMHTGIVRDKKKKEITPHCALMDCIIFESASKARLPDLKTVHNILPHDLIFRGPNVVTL
# [10] = target: Peroxisome proliferator-activated receptor delta (Homo sapiens) (UniProt Q03181); assay: qHTS assay for small molecule agonists of peroxisome proliferator-activated receptor delta signaling (AID 588534);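 further: 0% = DMSO basal wells and 100% = positive control agonist at 10 µM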
# Peroxisome proliferator-activated receptor delta (Homo sapiens), sequence (Q03181 whole entry, looked up): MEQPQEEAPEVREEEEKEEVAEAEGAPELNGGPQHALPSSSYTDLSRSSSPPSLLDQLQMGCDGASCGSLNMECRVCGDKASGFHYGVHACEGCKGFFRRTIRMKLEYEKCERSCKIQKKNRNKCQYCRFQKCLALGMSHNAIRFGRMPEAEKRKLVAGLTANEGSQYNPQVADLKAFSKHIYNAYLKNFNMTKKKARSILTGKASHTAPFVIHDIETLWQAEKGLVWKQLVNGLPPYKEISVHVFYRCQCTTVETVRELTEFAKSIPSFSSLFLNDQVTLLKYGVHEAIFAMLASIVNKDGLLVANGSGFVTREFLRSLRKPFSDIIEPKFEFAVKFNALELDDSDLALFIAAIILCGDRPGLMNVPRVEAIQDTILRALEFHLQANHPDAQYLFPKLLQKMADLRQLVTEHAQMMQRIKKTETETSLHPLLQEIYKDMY
# In short: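 Agonist-mode qHTS; reporter cells, 5 hrs 37 C pre-incubation; compound titration, 18 hrs 37 C; CCF4 dye, 2 hrs RT; fluorescence read. EC50/efficacy via Hill fit.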
# [11] = target: Alpha-galactosidase (Coffea arabica) (UniProt Q42656); assay: Counterscreen for Glucocerebrosidase Inhibitors: qHTS Assay for Coffee Bean alpha-Galactosidase at pH 4.5 (AID 957; active means well fitted curve in the direction sought with a large enough effect; an effect the other way counts as inactive or inconclusive;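 further: plate controls were enzyme alone for no effect and no enzyme for full effect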)
# Alpha-galactosidase (Coffea arabica), sequence (Q42656 whole entry, looked up): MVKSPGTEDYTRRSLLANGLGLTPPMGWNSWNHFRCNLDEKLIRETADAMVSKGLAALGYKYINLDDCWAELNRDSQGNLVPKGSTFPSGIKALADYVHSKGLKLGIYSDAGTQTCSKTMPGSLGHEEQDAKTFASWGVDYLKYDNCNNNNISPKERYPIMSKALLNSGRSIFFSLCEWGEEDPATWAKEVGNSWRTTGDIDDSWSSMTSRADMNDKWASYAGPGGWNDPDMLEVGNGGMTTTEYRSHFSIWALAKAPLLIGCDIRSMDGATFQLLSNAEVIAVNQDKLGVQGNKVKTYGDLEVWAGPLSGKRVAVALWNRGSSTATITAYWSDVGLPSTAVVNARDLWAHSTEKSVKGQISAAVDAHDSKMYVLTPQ
# In short: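 Enzyme is added first (2 nM final), then compounds titrated from 0.7 nM to 77 uM, then 80 uM 4-methylumbelliferyl alpha-D-galactopyranoside; after 20 min at room temperature a pH 10 NaOH/glycine stop precedes fluorescence reading at 365/440 nm.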
# [12] = target: Alpha-galactosidase (Coffea arabica) (UniProt Q42656); assay: Counterscreen for Glucocerebrosidase Inhibitors: qHTS Assay for Coffee Bean alpha-Galactosidase at pH 5.9 (AID 998; active means well fitted curve in the direction sought with a large enough effect; an effect the other way counts as inactive or inconclusive;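 further: plate controls were uninhibited enzyme for no effect and no-enzyme basal signal for full effect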)
# In short: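 Fluorogenic 4-MU substrate hydrolysis, 80 uM substrate and 2 nM coffee bean alpha-galactosidase, pH 5.9 citrate buffer, 20 min at room temperature, then NaOH/glycine stop. Titration 0.7 nM–77 uM, normalized to no-enzyme and enzyme controls, AC50 via Hill equation.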
# [13] = Inducers of the Endoplasmic Reticulum Stress Response (ERSR) in human glioma: Validation (AID 504836; active means well fitted curve in the direction sought with a large enough effect; an effect the other way counts as inactive or inconclusive; further: 0% is about no effect)
# In short: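 ERSR induction read as luciferase luminescence (Bright-Glo, 10 min at room temperature) in stably transfected human U87-MG glioma cells exposed to compounds for 16 h, using GRP78 as sensor.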
structure (smiles),measurement,setting,value
Cc1cc(C(=O)NOCCO)c(Nc2ccc(I)cc2F)n(C)c1=O,Potency,[1],6.85 µM (active)
same,Potency,[2],0.863 µM (active)
same,Potency,[3],inactive
same,"activity change, negative = inhibition",[4],-17.4%
Cc1cnc(NC(=O)Nc2cc(Br)c(C)cc2OC[C@@H]2CNCCO2)cn1,Potency,[1],2.43 µM (active)
same,Potency,[2],10.9 µM (active)
same,Potency,[4],10 µM (active)
CN[C@@H](C)C(=O)N[C@H]1CN(C(=O)CC(C)C)CC[C@H]2CC[C@@H](C(=O)NC(c3ccccc3)c3ccccc3)N2C1=O,Potency,[1],3.43 µM (active)
same,Potency,[2],12.2 µM (active)
same,Potency,[3],inactive
same,"activity change, negative = inhibition",[4],1.03%
O=C(N[C@@H](c1ccccc1)[C@@H]1CCCCN1)c1cccc(C(F)(F)F)c1Cl,Potency,[1],0.0243 µM (active)
same,Potency,[2],0.0086 µM (active)
same,Potency,[5],inactive
same,Potency,[3],inactive
CC[C@H](CC[C@@H](C)[C@H]1CC[C@H]2[C@@H]3CC=C4C[C@@H](O)CC[C@]4(C)[C@@H]3CC[C@]12C)C(C)C,"parasite growth, % of DMSO control",[6],94%
same,"parasite growth remaining, % of DMSO control (lower = more inhibition)",[7],101%
same,Potency,[1],8.63 µM (active)
same,Potency,[2],2.43 µM (active)
NC(=O)c1ncn([C@@H]2O[C@H](CO)[C@@H](O)[C@@H]2O)n1,"parasite growth, % of DMSO control",[6],91.7%
same,"parasite growth remaining, % of DMSO control (lower = more inhibition)",[7],90.2%
same,"growth, % of control",[8],53.5%
same,Potency,[1],inactive
same,Potency,[2],inactive
Cc1ccn(-c2ccc(-c3ncco3)cc2)c(=O)c1-c1ccc2nc(N)ncc2c1,Potency,[1],3.43 µM (active)
same,Potency,[9],inactive
same,Potency,[3],inactive
same,Potency,[4],inactive
C[C@]12CC[C@@H]3c4ccc(O)cc4CC[C@H]3[C@H]1CC[C@H]2O,Potency,[10],inactive
same,Potency,[1],9.68 µM (active)
same,Potency,[9],1.22 µM (active)
NC(=O)Nc1cc(-c2ccc(CN3CCOCC3)cc2)sc1C(N)=O,Potency,[1],7.69 µM (active)
same,Potency,[9],inactive
same,Potency,[3],inactive
same,"activity change, negative = inhibition",[4],-10.1%
CS(=O)(=O)N1CCc2c(-c3cnc(N)nc3)nc(N3CCOCC3)nc21,Potency,[1],0.273 µM (active)
same,Potency,[9],inactive
same,Potency,[3],3.55 µM (active)
CCC1(O)C(=O)OCc2c1cc1n(c2=O)Cc2cc3cc(O)ccc3nc2-1 (stereo unspecified),Potency,[2],0.1 µM (active)
CC(C)=CCCC(C)=CCCC(C)=CCCC(C)=CCCC(C)=CCCC(C)=CCCC(C)=CCCC(C)=CCCC(C)=CCO,Potency,[2],21.7 µM (active)
c1cc(N[C@@H]2CCNC2)nc(-c2cnc3ccc(-c4cn[nH]c4)cn23)c1,Potency,[1],10.9 µM (active)
same,Potency,[9],inactive
same,Potency,[3],31.6 µM (active)
CCCCCCN(CCCCCC)C(=O)Cc1c(-c2ccc(F)cc2)[nH]c2ccccc12,outcome,[11],inactive
same,outcome,[12],inactive
same,outcome,[13],inactive
same,Potency,[1],inactive
CN(C)CCOc1ccc(C(=C(CCCl)c2ccccc2)c2ccccc2)cc1,"parasite growth, % of DMSO control",[6],67.8%
same,"parasite growth remaining, % of DMSO control (lower = more inhibition)",[7],55.4%
same,Potency,[1],12.2 µM (active)
COCCOc1ccc2c(c1)ncn2-c1ccc2cccc(N3CCC(N)CC3)c2n1,Potency,[1],24.3 µM (active)
same,Potency,[9],inactive
same,Potency,[4],12.6 µM (active)
O=C(Nc1cccc(Br)c1)c1cccc(S(=O)(=O)N2CCCCCC2)c1,Potency,[1],24.3 µM (active)
same,Potency,[9],15.3 µM (active)
same,Potency,[4],31.6 µM (active)
